# Calls of active or inactive are those of the source. Unless noted, no rule for the calls is given here.
# Legend:
# [1] = anti-His antibody binders, primary screen, artefact control for SMM control protein annotation, biochemical, small-molecule microarray, 635 nm fluorescence (AID 1128); details: anti-His Alexa647 antibody binding, higher = more signal;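 also: score merges feature fluorescence with signal-to-noise for each printed compound spot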
# [2] = test system: Human papillomavirus type 1a E7 protein (residues 1-88); assay: HPV1a E7 small-molecule binders, primary screen, biochemical, small-molecule microarray, residues 1-88, 635 nm (AID 1129); details: small-molecule microarray binding, fluorescence 635 nm; higher = more signal
# [3] = target: Focal adhesion kinase 1 (Homo sapiens) (UniProt Q05397); assay: small-molecule microarray binders of FAK, primary screen, biochemical, 635/667 nm fluorescence, BSA, DTT (AID 1130); details: PTK2 binding, 635 nm fluorescence, higher = more signal;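 also: composite of spot emission at 667 nm and signal to noise over triplicate slides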
# Chain of Focal adhesion kinase 1 (Homo sapiens) (Q05397 whole entry, looked up): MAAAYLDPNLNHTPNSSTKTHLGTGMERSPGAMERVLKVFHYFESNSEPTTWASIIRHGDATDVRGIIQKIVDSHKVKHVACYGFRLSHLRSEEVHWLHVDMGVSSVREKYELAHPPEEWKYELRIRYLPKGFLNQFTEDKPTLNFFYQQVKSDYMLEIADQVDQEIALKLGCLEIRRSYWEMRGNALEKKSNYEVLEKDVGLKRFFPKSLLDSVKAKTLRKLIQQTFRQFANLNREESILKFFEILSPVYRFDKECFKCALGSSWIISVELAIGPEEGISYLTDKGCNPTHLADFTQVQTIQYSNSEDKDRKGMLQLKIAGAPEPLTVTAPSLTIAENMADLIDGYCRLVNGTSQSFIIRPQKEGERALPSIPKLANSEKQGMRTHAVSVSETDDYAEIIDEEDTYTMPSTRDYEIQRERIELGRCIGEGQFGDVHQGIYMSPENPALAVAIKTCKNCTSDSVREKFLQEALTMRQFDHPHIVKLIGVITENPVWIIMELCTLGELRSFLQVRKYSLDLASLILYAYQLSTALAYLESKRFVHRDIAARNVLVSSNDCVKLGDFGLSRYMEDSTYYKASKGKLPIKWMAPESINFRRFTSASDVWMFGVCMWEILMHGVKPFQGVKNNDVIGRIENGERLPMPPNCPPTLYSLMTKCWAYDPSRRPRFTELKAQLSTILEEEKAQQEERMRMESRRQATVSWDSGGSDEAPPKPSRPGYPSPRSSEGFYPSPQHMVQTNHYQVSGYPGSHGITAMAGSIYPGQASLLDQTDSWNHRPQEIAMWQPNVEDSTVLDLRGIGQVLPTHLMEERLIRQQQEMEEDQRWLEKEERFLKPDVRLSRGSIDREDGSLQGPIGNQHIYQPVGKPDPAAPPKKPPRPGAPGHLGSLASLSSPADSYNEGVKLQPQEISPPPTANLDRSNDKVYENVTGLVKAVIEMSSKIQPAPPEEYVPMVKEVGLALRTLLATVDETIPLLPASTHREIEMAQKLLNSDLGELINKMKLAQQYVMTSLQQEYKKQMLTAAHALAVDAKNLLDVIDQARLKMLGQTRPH
# [4] = test system: Fibrinogen (Alexa647-labelled); assay: fibrinogen binders on compound microarrays, profiling panel, artefact control for SMM control-protein annotation, biochemical, small-molecule microarray, 635/667 nm fluorescence (AID 1131); details: fibrinogen-A647 binding fluorescence, higher = more signal;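 also: z-score merges 667 nm fluorescence with per-spot signal-to-noise over triplicate slides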
# [5] = target: Follistatin (Homo sapiens) (UniProt P19883); assay: follistatin binders on small-molecule microarrays, primary screen, biochemical, small-molecule microarray, 635/667 nm fluorescence (AID 1132); details: FST binding, 635 nm fluorescence, higher = more signal
# Chain of Follistatin (Homo sapiens) (P19883 whole entry, looked up): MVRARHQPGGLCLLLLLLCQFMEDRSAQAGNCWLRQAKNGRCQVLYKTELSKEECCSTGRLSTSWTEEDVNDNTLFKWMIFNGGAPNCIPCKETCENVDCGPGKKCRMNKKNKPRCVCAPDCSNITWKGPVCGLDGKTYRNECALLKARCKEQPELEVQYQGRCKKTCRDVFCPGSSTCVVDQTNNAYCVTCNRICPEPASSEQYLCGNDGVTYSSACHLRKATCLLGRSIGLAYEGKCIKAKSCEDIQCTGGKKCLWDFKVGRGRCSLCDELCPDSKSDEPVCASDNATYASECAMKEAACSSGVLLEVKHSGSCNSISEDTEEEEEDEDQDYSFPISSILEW
# [6] = target: Fibroblast growth factor 2 (Homo sapiens) (UniProt P09038); assay: FGF2 binders on small-molecule microarrays, primary screen, biochemical, small-molecule microarray, 635/667 nm fluorescence (AID 1133); details: small-molecule microarray binding, FGF2, fluorescence 635/667; higher = more signal
# Chain of Fibroblast growth factor 2 (Homo sapiens) (P09038 whole entry, looked up): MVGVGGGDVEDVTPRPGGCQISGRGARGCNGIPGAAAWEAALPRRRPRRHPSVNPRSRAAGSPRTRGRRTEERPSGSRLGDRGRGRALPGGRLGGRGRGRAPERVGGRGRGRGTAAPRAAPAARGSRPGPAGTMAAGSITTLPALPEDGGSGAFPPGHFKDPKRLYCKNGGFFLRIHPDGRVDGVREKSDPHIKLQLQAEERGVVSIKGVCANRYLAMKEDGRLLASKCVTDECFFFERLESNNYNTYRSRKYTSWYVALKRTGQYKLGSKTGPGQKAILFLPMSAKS
# [7] = mitochondrial membrane potential change in A549 cells, profiling panel, cell-based, JC-1 fluorescence, basal, 24 h, 100 nL (AID 1138); details: higher = more signal;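 also: A549 lung adenocarcinoma cells under basal conditions with no added stimulus; test concentration not given here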
# [8] = test system: Lefty1; assay: Lefty1 binders on small-molecule microarrays, primary screen, biochemical, small-molecule microarray, 635/667 nm fluorescence (AID 1139); details: small-molecule microarray binding, fluorescence 635/667; higher = more signal
# [9] = test system: wheat germ agglutinin (Triticum aestivum), Alexa647-labelled; assay: wheat germ agglutinin binders on compound microarrays, profiling panel, artefact control for SMM control-protein annotation, biochemical, small-molecule microarray, 635/667 nm fluorescence (AID 1140); details: WGA-A647 binding, 635 nm fluorescence, higher = more signal;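 also: score merges 667 nm feature emission with signal to noise over triplicate slides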
# [10] = target: Luciferin 4-monooxygenase (Photinus pyralis) (UniProt P08659); assay: firefly luciferase enzyme inhibitors, primary screen, biochemical, luminescence, purified enzyme, 2006 set (AID 1141); details: SteadyGlo luminescence, 30 min, higher = more signal, called active from +8 up or from −8 down;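 also: cell-free assay with purified firefly luciferase at 100 ng per well in PBS; test concentration not given here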
# Chain of Luciferin 4-monooxygenase (Photinus pyralis) (P08659 whole entry, looked up): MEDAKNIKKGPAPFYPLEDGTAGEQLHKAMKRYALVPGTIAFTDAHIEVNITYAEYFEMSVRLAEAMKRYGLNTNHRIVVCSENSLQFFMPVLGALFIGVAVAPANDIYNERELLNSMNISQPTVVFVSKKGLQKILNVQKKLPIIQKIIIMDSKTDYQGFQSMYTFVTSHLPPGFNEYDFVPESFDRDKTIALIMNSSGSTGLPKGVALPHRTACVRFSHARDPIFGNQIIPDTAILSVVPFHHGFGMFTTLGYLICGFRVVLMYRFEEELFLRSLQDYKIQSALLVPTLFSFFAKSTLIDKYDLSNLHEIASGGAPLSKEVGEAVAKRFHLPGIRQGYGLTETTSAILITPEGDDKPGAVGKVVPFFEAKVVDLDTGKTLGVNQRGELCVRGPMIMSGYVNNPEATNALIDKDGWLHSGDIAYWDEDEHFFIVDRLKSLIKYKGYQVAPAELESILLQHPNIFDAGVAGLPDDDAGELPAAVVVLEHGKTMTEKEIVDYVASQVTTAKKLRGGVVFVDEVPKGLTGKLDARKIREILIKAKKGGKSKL
# [11] = test system: Wnt5a (protein binding on small-molecule microarray); assay: Wnt5a binders on small-molecule microarray, primary screen, biophysical, 635/667 nm fluorescence (AID 1142); details: 635 nm fluorescence, higher = more signal;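 also: fluorescence read at 667 nm with signal to noise per printed feature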
# [12] = cell viability in Huh7 cells, primary screen, cytotoxicity control for HCV replication inhibitor project, CellTiter-Glo luminescence, basal, 48 h (AID 1143); details: Huh7 HCV replicon, higher = more signal, called active from +8 up or from −8 down;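 also: Huh7 hepatoma cells carrying a hepatitis C replication reporter with no stimulus; test concentration not given here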
# [13] = P. aeruginosa biofilm formation inhibitors, primary screen, PAO1 strain, BacTiter-Glo luminescence, LB-PBS (AID 1144); details: 12 h, higher = more signal
# [14] = CREB reporter modulators without forskolin, primary screen, cell-based, PC12, CRE-LacZ reporter, unstimulated (AID 1145); details: no forskolin, luminescence, 4.5 h, higher = more signal, called active from +8 up or from −8 down
# [15] = CREB reporter modulators under forskolin, primary screen, cell-based, PC12, CRE-LacZ reporter, forskolin-stimulated (AID 1146); details: luminescence, 4.5 h, higher = more signal, called active from +8 up or from −8 down;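 also: PC12 cells with 6xCRE LacZ reporter stimulated by forskolin 10 µM; beta-galactosidase reporter signal reflecting CREB driven transcription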
# [16] = target: Streptavidin (Streptomyces avidinii) (UniProt P22629); assay: streptavidin binders on small-molecule microarray, primary screen, artefact control for SMM compound annotation, biophysical, 635/667 nm fluorescence (AID 1147); details: streptavidin binding, higher = more signal;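 also: signal reflects streptavidin binding to arrayed compounds as a control protein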
# Chain of Streptavidin (Streptomyces avidinii) (P22629 whole entry, looked up): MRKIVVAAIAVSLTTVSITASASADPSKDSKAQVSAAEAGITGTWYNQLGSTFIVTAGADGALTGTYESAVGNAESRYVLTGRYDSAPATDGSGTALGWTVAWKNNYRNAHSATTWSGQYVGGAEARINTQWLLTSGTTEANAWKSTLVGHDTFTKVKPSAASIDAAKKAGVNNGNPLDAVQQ
# [17] = small-molecule binders of probe aInhba, primary screen, biochemical, small-molecule microarray, 635/667 nm fluorescence (AID 1148); details: higher = more signal;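 also: score merges 667nm spot fluorescence with signal-to-noise for antibody binding to printed compounds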
# [18] = target: Torsin-1A (Homo sapiens) (UniProt O14656); assay: torsin A binders from cell lysate, primary screen, small-molecule microarray, wild-type, 635/667 nm (AID 1149); details: COS7 hTOR1A-WT lysate, 635 nm fluorescence, higher = more signal
# Chain of Torsin-1A (Homo sapiens) (O14656 whole entry, looked up): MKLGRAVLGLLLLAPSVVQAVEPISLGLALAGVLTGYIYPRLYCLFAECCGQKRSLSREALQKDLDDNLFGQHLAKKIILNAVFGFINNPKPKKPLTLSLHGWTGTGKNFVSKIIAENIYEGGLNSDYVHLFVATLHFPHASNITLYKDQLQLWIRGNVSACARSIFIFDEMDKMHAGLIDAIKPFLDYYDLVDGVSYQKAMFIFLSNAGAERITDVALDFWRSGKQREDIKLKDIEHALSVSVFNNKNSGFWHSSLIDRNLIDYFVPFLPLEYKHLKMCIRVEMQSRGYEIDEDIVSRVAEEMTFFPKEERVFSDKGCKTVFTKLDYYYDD
# [19] = target: Torsin-1A (Homo sapiens) (UniProt O14656); assay: small-molecule binders of mutant TOR1A in lysate, primary screen, cell lysate, small-molecule microarray, COS7 lysate, 635/667 nm fluorescence (AID 1150); details: COS7 hTOR1A mutant lysate, 635 nm fluorescence, higher = more signal;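 also: score pools 667 nm emission and signal to noise measuring lysate protein binding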
# [20] = test system: Sonic hedgehog protein (Shh); assay: small-molecule binders of Shh protein, primary screen, biochemical, small-molecule microarray, 635/667 nm fluorescence (AID 1151); details: small-molecule microarray binding, 635 nm fluorescence; higher = more signal;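 also: Shh protein binding to compounds spotted on small-molecule microarray slides; score combines spot fluorescence intensity with signal-to-noise across triplicate slides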
Compound,composite z-score [1],composite z-score [2],composite z-score [3],composite z-score [4],composite z-score [5],composite z-score [6],z-score [7],composite z-score [8],composite z-score [9],z-score [10],composite z-score [11],z-score [12],z-score [13],z-score [14],z-score [15],composite z-score [16],composite z-score [17],composite z-score [18],composite z-score [19],composite z-score [20]
O=C1OCCC/C=C\[C@H]2OC34C=CCN(CCN5CCOCC5)C(=O)[C@H]3N(CCCO)C(=O)[C@@H]4C12 (stereo not given in full),-0.851,-0.786,-0.253,-1.16,-0.803,-0.506,-0.278,-0.483,0.023,0.266 (inactive),-0.196,0.732 (inactive),1.46 (inactive),-0.484 (inactive),-0.947 (inactive),-0.388,-0.292,-0.222,1.01,-0.165
CCOC(=O)C[C@H]1[C@H](OC(=O)Cc2ccc3c(c2)OCO3)[C@@H](NC(=O)c2ccc(-c3ccccc3)cc2)c2cc(OCCCO)ccc2N1C(=O)Cc1ccc(OC)cc1,0.0923,0.516,0.165,0.872,0.518,0.28,1.24,0.475,0.415,-1.11 (inactive),0.267,-0.921 (inactive),-0.304 (inactive),6.24 (inactive),0.0489 (inactive),0.0687,-0.0754,0.0816,0.394,0.965
COCC(=C=CC[C@H](O)c1ccccc1OCCO)C[C@H](O)c1cc(Cl)cc(Cl)c1O,-0.058,0.914,0.469,0.974,0.888,1.59,-0.54,0.685,0.351,-1.28 (inactive),0.626,-8.22 (active),0.421 (inactive),24.4 (active),-0.753 (inactive),0.423,-0.0877,-0.256,1.72,1.37
[N-]=[N+]=NCc1ccccc1[C@@H]1OC(c2ccc(OCCCO)cc2)=N[C@]1(Cc1ccccc1N=[N+]=[N-])C(=O)N1CCOCC1,2.12,1.27,0.536,0.857,1.31,1.66,1.28,-0.207,1.13,-1.52 (inactive),1.11,-1.61 (inactive),0.103 (inactive),1.78 (inactive),-0.514 (inactive),1.57,0.636,0.308,0.898,-0.284
CC(C)(C)OC(=O)CC[C@@]1(C(=O)NCC(O)CO)N=C(c2ccc(OCCCO)cc2)O[C@@H]1c1ccccc1N=[N+]=[N-] (stereo not given in full),2.37,0.818,0.94,0.985,1.43,0.692,1.18,-0.0052,0.96,-10.6 (active),0.849,-0.371 (inactive),-1.18 (inactive),-0.183 (inactive),-0.173 (inactive),1.85,0.289,1.45,1.76,0.146
COc1ccc(C(O)C2C=CC3C(=O)N(c4ccccc4)C(=O)C3N2Nc2ccc(C(C)C)cc2)cc1OCc1ccccc1 (stereo not given),0.893,1.17,-0.149,0.973,1.22,0.254,-0.182,0.094,1.22,-1.96 (inactive),0.409,-0.0843 (inactive),-2.09 (inactive),1.4 (inactive),-0.465 (inactive),1.89,0.341,0.385,0.554,0.55
COc1ccc(CCN2C(=O)[C@@]3(c4ccc([N+](=O)[O-])cc4)CC(=O)N(C4CCCCC4)[C@@H]3c3ccc(CO)cc32)cc1,0.521,-0.82,0.151,-0.382,1.42,1.4,-0.552,0.563,-0.569,0.3 (inactive),-0.0463,0.443 (inactive),0.0718 (inactive),-0.0512 (inactive),0.86 (inactive),-0.298,0.158,0.209,0.128,1.19
CC(=O)NCCCC[C@@H]1NC(=O)[C@@H]2C[C@H](C(=O)NCCCCCCNC(=O)CS)[C@H](c3cccc(OCCO)c3)N2C1=O,1.23,1.1,0.314,-0.917,1.24,1.59,0.488,0.574,0.379,-0.242 (inactive),0.611,0.206 (inactive),-1.05 (inactive),0.135 (inactive),-0.67 (inactive),-0.088,-0.179,0.442,0.669,1.63
C#CCN(CC=C(C)C)[C@H](CO)c1ccccc1,-0.237,0.729,-0.122,-0.0376,0.391,0.295,-1.47,-0.0431,-0.196,0.648 (inactive),-0.0366,-4.16 (inactive),-0.215 (inactive),-0.153 (inactive),0.979 (inactive),0.0089,-0.0719,0.247,1.08,0.0568
CCCCC=C[C@@H](NC(=O)Oc1cccc(C(F)(F)F)c1)c1ccccc1,0.291,1.21,0.0053,1.01,0.572,1.63,-1.68,-0.0322,1.15,1.52 (inactive),1.61,-3.46 (inactive),-0.721 (inactive),0.201 (inactive),0.0897 (inactive),1.84,0.996,0.961,0.947,-0.629

# Reference: PubChem BioAssay
